High-throughput results deposited in PubChem BioAssay by National Center for Advancing Translational Sciences (NCATS).
Sampled rows, rich in hits. Any-hit rate of the full collection: about 2.4%.
D2 PAM-1: D2 dopamine receptor (human) potentiation; actives 0.34% (n = 340,000); AID 485347; HEK293 T-REx D2, calcium flux, EC20 dopamine potentiation; P14416; potentiation, % at 10 µM;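 active = potentiation over 3 SD above the plate norm, cut at about 30% in these data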; also: 0% is about no effect
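Tetracycline-induced HEK293 T-REx cells force-coupled to calcium signalling expressed D2; compounds were pin-added after a 10 s baseline, read kinetically 180 s, then an EC20 dopamine challenge followed with a further 180 s calcium read.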
D2 antag: antagonizes the human D2 dopamine receptor; HEK293 TREx D2 cells, calcium flux, dopamine EC80; P14416; AID 485344; actives 2% (n = 340,000); inhibition, % at 10 µM; in the data active = inhibition above about 30%; inactive = below that, where a call was filed; also: 0% is about no effect
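Read-out: kinetic calcium fluorescence (1 cycle/s) in inducible HEK293 T-REx D2 cells after an EC80 dopamine addition that followed 180 s compound preincubation. Loss of the dopamine response indicates antagonism.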
D2 PAM-2: human D2 receptor positive allosteric modulation; DiscoveRx D2 beta-arrestin cells, luminescence, 90 min; 100% = 57 uM dopamine signal; potentiation, % (concentration not given with the values); actives 0.23% (n = 360,000); in the data active = potentiation above about 50%
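PathHunter beta-arrestin assay in DiscoveRx D2 cells. Compounds were added with an EC20 of dopamine (50 nM final) for 90 min at 37 deg C. Luminescence was read 1 h after detection reagent, with 57 uM dopamine as the EC100 control.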
D2 ag-1: activates the human D2 dopamine receptor | AID 624465 | DiscoveRx PathHunter D2 beta-arrestin, luminescence, 90 min; 100% = 57 uM dopamine signal | P14416 | activation, % (no concentration beside the values) | actives 0.084% (n = 360,000); in the data active = activation above about 40%
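Agonist mode: compounds alone added to overnight-plated D2 PathHunter cells for 90 min at 37 C, with 57 uM final dopamine (EC100) defining full response. Beta-arrestin recruitment detected by chemiluminescent reagent, read after 1 h at ambient temperature.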
D2 ag-2: activates the human D2 dopamine receptor; P14416; HEK293 T-REx D2 cells, calcium flux agonist mode; activation, % at 2 µM; actives 0.53% (n = 340,000); AID 485358;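 active = activation over 3 SD above normal in the single-dose calcium agonist read, cut at about 30% in these data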; also: 0% is about no effect
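In this primary screen, compounds producing a positive calcium signal within 180 s of addition to tetracycline-induced, force-coupled HEK293 Trex D2 cells are flagged; cells are dye-loaded with a no-wash calcium kit beforehand.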
* hit, by the source's call; / = not tested or not shown.

SMILES	D2 PAM-1	D2 antag	D2 PAM-2	D2 ag-1	D2 ag-2
Cc1ccc(C(=S)N2CCN(Cc3ccccc3)CC2)cc1	-27	65*	-11	2	-2
COc1ccc(SCc2cc(=O)c3cc(Cl)ccc3[nH]2)cc1	5	/	/	/	-1
Cn1c(=O)c2sccc2n2c(CCCC(=O)Nc3ccc(Oc4ccccc4)cc3)nnc12	-1	/	/	/	0
CCCOc1ccc(CNC(=O)c2ccc(C)c(-n3c(C)nc4cccnc43)c2)cc1	-10	/	/	/	-1
CCc1ccc(C(=O)NNC(=O)Cn2c(=O)cnc3ccccc32)cc1	6	-12	-3	-3	0
Nc1nc(N2CCN(C(c3ccccc3)c3ccccc3)CC2)n[nH]1	-2	-3	4	-1	0
CCn1cc(S(=O)(=O)CC(=O)Nc2ccc3c(c2)OCCO3)c2ccccc21	7	11	53*	12	-1
Cc1ccc2oc(C(Cl)(Cl)Cl)cc(=O)c2c1	-4	3	76*	9	-1
N#CCCN(C(=O)COC(=O)c1cccc(S(=O)(=O)N2CCCC2)c1)c1ccc(F)cc1	-1	-4	-15	-1	1
O=C(Cn1nc(CNc2ccc(Cl)cc2)[n+]2c1CCCCC2)c1ccccc1	-14	7	-11	-3	-1
COc1cccc(CNC(=O)CN2N=C(c3ccc(C)cc3)CCC2=O)c1	-4	/	/	/	0
COc1ccc(NC(=O)c2cc3cc(C)ccc3n2C)c(OC)c1	0	34*	-6	1	0
Cc1noc(C)c1C(=O)OC(C)C(=O)Nc1ccc(C(N)=O)cc1 (configuration not stated)	3	14	0	-3	0
CCOc1ccc(Nc2sc(C(=O)c3ccc4c(c3)OCO4)c(N)c2S(=O)(=O)c2ccc(C)cc2)cc1	1	/	/	/	/
Cc1ccc(NC(=O)Cn2c(=O)n(Cc3nc(-c4ccccc4)no3)c(=O)c3ccccc32)c(C)c1	3	/	/	/	1
CCC(NC(=O)c1ccc([N+](=O)[O-])cc1[N+](=O)[O-])c1ccccc1 (configuration not stated)	7	-2	74*	11	1
O=C(CSc1ncc(-c2ccc(F)cc2)n1Cc1ccco1)Nc1ccc2c(c1)OCO2	-16	37*	-24	-3	1
COCc1nc(-c2ccc(-c3ccccc3)nc2OC)no1	5	42*	-4	-1	0
CCOC(=O)C1C(=O)C=C(/C=C/c2ccc(N(C)C)cc2)CC1c1ccccc1 (configuration not stated)	-10	33*	4	1	52*
O=C(CCc1nc2ccccc2c(=O)[nH]1)Nc1cc(Cl)ccc1N1CCCCC1	-6	43*	-5	-5	0
CCCOc1ccc(NC(=O)CC2C(=O)N(c3cccc(OC)c3)C(=O)N2Cc2cccs2)cc1 (configuration not stated)	-3	/	/	/	/
COc1ccc(OC)c(NC(=O)c2nnn(CC(=O)Nc3ccc(C(C)C)cc3)c2N)c1	4	/	/	/	/
Fc1ccccc1CN1CCC(Cc2ccccc2)CC1	-2	4	-9	-4	-2
